Source: PubChem BioAssay
The list is not random: actives were taken first. Their share in the collection is about 3.5%.
GPR151 ag: activates the human receptor GPR151. Q8TDV0. 1% of 650,000 active. activation, % at 11.2 µM. PathHunter beta-arrestin GPR151 cells, luminescence; in the data active = activation above about 4.9%;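 also: 0% = median of compound wells and 100% = cells with positive control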
TEAD-YAP block: TEAD-YAP interaction inhibition. 1.4% of 640,000 active. inhibition, % at 9.12 µM. HEK-TIYL cells, TEAD-Gal4/YAP UAS-luciferase luminescence; in the data active = inhibition above about 32%;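 also: 0% = median of test compound wells and 100% = reference inhibitor wells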
FBW7 act: activators of human E3 ligase FBW7; Q969H0; AlphaScreen FBW7–phospho-cyclin E peptide binding, activator screen; normalized activity (activation), % at 26.1 µM; 0.13% of 650,000 active; in the data active = normalized activity above about 1.9%;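 also: purified mutant Fbw7 with reduced substrate affinity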
Target sequence (Q969H0 whole entry, looked up): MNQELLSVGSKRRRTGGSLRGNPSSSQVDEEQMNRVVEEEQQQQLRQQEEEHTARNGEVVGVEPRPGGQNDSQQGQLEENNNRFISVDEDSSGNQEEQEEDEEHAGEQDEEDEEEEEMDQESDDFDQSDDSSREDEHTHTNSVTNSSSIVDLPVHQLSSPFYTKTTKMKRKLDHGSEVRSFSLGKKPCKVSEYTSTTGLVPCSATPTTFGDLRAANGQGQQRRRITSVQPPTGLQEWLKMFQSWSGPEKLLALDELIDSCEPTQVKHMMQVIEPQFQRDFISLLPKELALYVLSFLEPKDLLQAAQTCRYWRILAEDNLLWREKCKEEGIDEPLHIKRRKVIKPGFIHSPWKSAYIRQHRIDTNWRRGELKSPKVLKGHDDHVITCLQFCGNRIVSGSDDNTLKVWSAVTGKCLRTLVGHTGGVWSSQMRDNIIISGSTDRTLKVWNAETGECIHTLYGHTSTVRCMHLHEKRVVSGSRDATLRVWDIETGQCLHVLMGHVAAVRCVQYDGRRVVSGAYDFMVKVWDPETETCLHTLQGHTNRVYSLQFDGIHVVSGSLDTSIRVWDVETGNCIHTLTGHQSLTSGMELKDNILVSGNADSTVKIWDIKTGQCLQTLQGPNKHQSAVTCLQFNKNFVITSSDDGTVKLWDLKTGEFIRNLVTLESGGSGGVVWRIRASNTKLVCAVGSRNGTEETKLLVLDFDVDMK
MITF primary: human MITF inhibition, primary screen. O75030. AlphaScreen MITF homodimerization, bead proximity signal. inhibition, % at 2.6 µM. 0.91% of 650,000 active; in the data active = inhibition above about 50%;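 also: 0% = vehicle wells with protein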
MITF confirm: human MITF inhibition, confirmation. shares compounds with MITF primary. AlphaScreen MITF homodimerization, biotin/His-MITF beads. inhibition, % at 2.6 µM. 16% of 4,700 active;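 active = inhibition above a cutoff derived from the DMSO control wells, cut at about 28% in these data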;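 also: 0% = MITF dimer wells with DMSO only; inhibitors lower the bead chemiluminescence by keeping MITF from dimerizing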
AlphaScreen DR: optically interferes with AlphaScreen signal in dose response. AlphaScreen optical interference counterscreen, cell-free. 6% of 480 active. shares compounds with MITF primary. IC50, µM; call rule not given here
AS interf ctr: optically interferes with AlphaScreen signal | shares compounds with MITF primary | LysRS AlphaScreen counterscreen, signal interference, triplicate | inhibition, % at 2.6 µM | 7.6% of 4,700 active | AID 1259376;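 active = inhibition above a cutoff derived from the DMSO control wells, cut at about 30% in these data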
Starred values were filed as active, the others as inactive; i = inactive; x = no result given.

SMILES | GPR151 ag | TEAD-YAP block | FBW7 act | MITF primary | MITF confirm | AS interf ctr | others
COc1ccc(N(C(=O)Cc2cccs2)C(C(=O)NC2CCCC2)c2ccncc2)cc1 (centres undefined) | 1.0 | -27.7 | 0.0 | -0.8 | x | x
CC1CCCC(NC(=O)CN(C)S(=O)(=O)c2cccc3cccnc23)C1C (centres undefined) | -0.1 | -4.3 | 0.7 | 64.4* | 9.6 | 10.1
O=C1C(=O)N(CCN2CCOCC2)C(c2ccc(F)cc2)/C1=C(\O)c1ccccc1 (centres undefined) | 1.0 | -4.5 | -0.2 | -7.9 | x | x
FC(F)(F)c1ccccc1CN1CCOCC1 | 0.5 | 8.0 | 0.3 | 76.9* | 2.7 | -1.4
Cc1cccc(CN2CCC(C(=O)NC(C)C)CC2)c1 | -0.8 | 0.6 | 0.5 | 77.1* | -9.5 | -6.9
Cc1ccc(Cn2cc(Br)c([N+](=O)[O-])n2)cc1 | 1.3 | 11.3 | 0.0 | 7.3 | x | x
CC(=O)c1ccc(N2CCN(Cc3cccs3)CC2)cc1 | 0.3 | -19.2 | -0.1 | 55.8* | 5.0 | -0.1
CC(Oc1ccc2ccccc2c1)C(=O)NNC(=O)c1cc2cc(Br)ccc2oc1=O (centres undefined) | -1.3 | -5.7 | -0.1 | -7.2 | x | x
OC(COCc1ccc(Cl)cc1)CN1CCN(CC2CCCO2)CC1 (centres undefined) | 1.4 | -5.0 | 0.1 | 67.6* | 8.3 | 11.6
CCCCSc1nnc2c(n1)OC(c1ccccc1Cl)Nc1ccccc1-2 (centres undefined) | 0.4 | -8.8 | 0.0 | -4.3 | x | x
O=C1N[C@@H](CC2CCCCC2)C(=O)N2CCN(C(=O)NCc3ccccc3)C[C@H]12 | 0.7 | 3.3 | -0.1 | 77.4* | 68.4* | -8.9 | AlphaScreen DR=>6.48
CCC(C)c1ccccc1OCCCNCCOC (centres undefined) | -0.1 | 1.4 | 0.0 | 13.3 | x | x
CCC(Sc1nc2ccc(N3CCCCC3)cc2c(=O)n1Cc1ccccc1)C(=O)Nc1ccc2c(c1)OCO2 (centres undefined) | -0.9 | -8.1 | 0.0 | 0.0 | x | x
COc1cc(C2N(C)c3ccccc3N2C)cc(OC)c1OC | -1.7 | 10.4 | 0.2 | 7.1 | x | x
Cc1ccc(S(=O)(=O)C2(C(=O)NCCc3ccccc3)CC2)cc1 | -0.9 | 6.2 | 0.7 | 8.9 | x | x
CCCc1[nH]nc2c1C(c1ccc(OC)cc1OC)C(C#N)=C(N)O2 (centres undefined) | -0.8 | -0.8 | 0.0 | 61.5* | 11.4 | 16.8
Cc1cnc(C(=O)N2CCCC(c3nc(C)ncc3-c3ccncc3)C2)cn1 (centres undefined) | -1.2 | -17.8 | 0.3 | 14.0 | x | x
CCOC(=O)C1CCN(C2CCC(=O)N(Cc3ccccc3Cl)CC2)CC1 (centres undefined) | 1.2 | -13.9 | -0.1 | -2.2 | x | x
C=CCc1cc(OC)ccc1OCCCNCCOC | 0.4 | 1.2 | 0.0 | 61.9* | -1.3 | 7.0
O=C(NCCO)c1cccc(-c2cccs2)c1 | 2.6 | 1.0 | -0.1 | 58.9* | 58.9* | 1.3 | AlphaScreen DR=>8.06
OCCN(Cc1ccccc1)Cc1ccccc1F | -0.6 | 5.5 | 0.6 | 61.4* | -2.8 | -9.4
Cc1ccccc1Nc1nc2nonc2nc1N/N=C/c1ccc(F)cc1 | 1.3 | 6.3 | 0.1 | 1.7 | x | x
CCCNC(=O)c1ccc(NC(=O)CC)cc1 | -0.5 | -6.2 | 0.5 | 7.9 | x | x
COc1ccccc1-n1c(-c2nn(C)cc2Cl)n[nH]c1=S | 0.0 | -0.9 | 0.0 | 13.3 | x | x
C/C(=N\NC(=O)C1COc2ccccc2O1)c1ccccc1 (centres undefined) | -1.6 | 25.4 | 0.5 | 1.2 | x | x
SMILES | GPR151 ag | TEAD-YAP block | FBW7 act | MITF primary | MITF confirm | AS interf ctr | others
CCN(CC)CCN(C)Cc1ccc(NC(C)=O)cc1 | 0.6 | 5.3 | 0.4 | 63.6* | -6.9 | -2.5
Brc1ccccc1OCCCCN1CCNCC1 | 0.1 | -7.3 | -0.1 | 51.3* | -9.3 | -6.5
Clc1ccc(CN2CCN(Cc3ccco3)CC2)cc1 | 0.5 | -7.7 | -0.3 | 86.0* | 12.9 | 12.4
Cc1ccc(Cl)c(OCCCN2CCOCC2)c1 | 0.1 | -13.3 | -0.1 | 54.5* | 13.1 | 14.2
O=C(NCc1ccccc1)N1CCN2C(=O)[C@H]3CCCN3C(=O)[C@H]2C1 | -0.7 | 11.2 | -0.2 | 76.3* | 68.5* | -10.7 | AlphaScreen DR=>6.48
CC1CCCN(CCOc2ccccc2[N+](=O)[O-])C1 (centres undefined) | -1.1 | 5.5 | 0.0 | 54.4* | 1.5 | 4.7
COc1ccc(C)cc1NS(=O)(=O)c1cc2c3c(c1)CCN3C(=O)CC2 | -0.9 | -10.7 | 0.4 | 7.0 | x | x
CCC(C1=C(O)CC(C)(C)CC1=O)C1C(=O)CC(C)(C)CC1=O (centres undefined) | -0.6 | 8.0 | -0.1 | 52.6* | 2.2 | 1.1
COc1cc(C(=O)Nc2cccnc2)ccc1OCc1ccccc1Cl | 0.5 | -2.2 | 0.0 | 74.3* | -3.5 | -2.3
Cc1cccc(NC(=O)/C(C#N)=C\c2ccco2)c1 | 1.3 | -61.7 | -0.1 | 8.2 | x | x
Cc1cc(OCCCCN2CCCC2)ccc1[N+](=O)[O-] | -0.7 | -3.3 | 0.1 | 81.6* | 24.2 | 1.4
Cc1ccc(OCCCCN2CCNCC2)c([N+](=O)[O-])c1 | -0.4 | 0.3 | -0.5 | 79.7* | -17.8 | 1.7
NC(=O)/C(=C\c1cccc([N+](=O)[O-])c1)NC(=O)c1ccc(Br)cc1 | -0.5 | -0.3 | 0.0 | 52.5* | 32.3* | -0.8 | AlphaScreen DR=>6.48
OC(COCc1ccc(Cl)cc1)CN1CCCC1 (centres undefined) | 0.6 | -8.9 | -0.1 | 15.8 | x | x
O=C1CC(c2cccc3ccccc23)C2=C(CCCC2=O)N1 (centres undefined) | -0.5 | -1.2 | 0.0 | 3.3 | x | x
O=C(CCc1nnc2ccc(N3CCOCC3)nn12)NCc1ccc2c(c1)OCO2 | -0.9 | -10.2 | -0.2 | -10.0 | x | x
COc1ccc(C(=O)Nc2ncc(Cc3cc(Cl)ccc3Cl)s2)cc1OC | -0.6 | -3.2 | 0.8 | 67.6* | -6.1 | 0.8
Fc1cccc(CN2CCN(Cc3cccc4ccccc34)CC2)c1 | -0.1 | -2.6 | 0.0 | 86.2* | 4.9 | 19.0
COc1ccc(CN2CCN(C(=O)c3cccs3)CC2)cc1Br | -0.7 | -8.9 | 0.1 | 66.7* | 3.2 | 9.0
O=C(O)CCCC[C@H]1SC[C@H]2NC(=O)N[C@H]21 | 1.4 | -11.8 | -0.5 | 116.8* | 122.8* | 100.6*
Fc1ccc(-c2cnc(NCCc3ccccc3)nc2)cc1 | 2.4 | -43.5 | -0.1 | 10.2 | x | x
CCOC(=O)c1cnc(-n2[nH]c(C)c(CCO)c2=O)[nH]c1=O | -0.8 | -4.4 | 0.1 | 86.2* | 13.3 | 64.5*
COc1ccc(O)c(CN2CCCCC2)c1 | -0.3 | -8.9 | -0.4 | -3.9 | x | x
CCSc1ccc(-c2ccccn2)nn1 | -3.3 | -38.5 | -0.2 | 82.4* | 76.1* | 96.5*
COc1ccc(/C=N/NC(=O)c2ccccc2O)cc1O | 2.4 | -20.0 | -0.1 | -6.6 | x | x
O=C(Nc1ccccc1O)c1cccc(S(=O)(=O)N2CCCCC2)c1 | -0.3 | 5.3 | 1.1 | 14.2 | x | x
O=C(CNCCN1CCOCC1)Nc1ccc2c(c1)OCO2 | -0.7 | 2.5 | 0.1 | 87.3* | 4.8 | 19.3
